Rows were chosen to be rich in hits. Some 2.9% of all compounds tested hit in one or more screens of this group.
DRD3 antagonist – D3 dopamine receptor (human) antagonism; D3R cells, DiscoveRx beta-arrestin luminescence, antagonist mode; stronger effect = lower value; max response, negative = inhibition, %; actives 2.5% (n = 360,000); in the data active means max response below about -50%
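Cells expressing the human receptor were seeded at 1500 cells/well, incubated overnight at 37 degrees C in 5% CO2, then exposed to library compounds with dopamine controls for 90 minutes at 37 degrees C before luminescent detection.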
B2AR arrestin – agonists driving beta-arrestin recruitment to human beta2-adrenergic receptor | P07550 | beta-arrestin recruitment to beta2AR, cell-based reporter | Potency, µM (highest dose often 46.1 µM), actives largely listed as activators | actives 0.02% (n = 330,000); active means well fitted activation curve with a large enough effect; further: nearly all actives have a fitted effect of over 65% in size
D3 ag – activates the human D3 dopamine receptor; max activation, %; AID 652048; D3R DiscoveRx beta-arrestin cells, luminescence, 90 min; actives 0.58% (n = 410,000); in the data active means max activation above about 30%
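Agonist-mode cell screen: cells plated at 1500/well and incubated overnight at 37 °C, then exposed to library compounds for 90 min at 37 °C. Detection reagent was added for 30–60 min at room temperature, and luminescence was read.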
TSHR antag – blocks TSH signaling through the human TSH receptor | P16473 | TSHR-expressing cells, TSH-stimulated cAMP HTRF, 2 h; stronger effect = lower value | activity change, negative = inhibition, % at 11.5 µM | actives 0.2% (n = 330,000);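 active means activity change below a set negative limit, meaning inhibition stronger than a set level, cut at about -70% in these data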
Target sequence (P16473 whole entry, looked up): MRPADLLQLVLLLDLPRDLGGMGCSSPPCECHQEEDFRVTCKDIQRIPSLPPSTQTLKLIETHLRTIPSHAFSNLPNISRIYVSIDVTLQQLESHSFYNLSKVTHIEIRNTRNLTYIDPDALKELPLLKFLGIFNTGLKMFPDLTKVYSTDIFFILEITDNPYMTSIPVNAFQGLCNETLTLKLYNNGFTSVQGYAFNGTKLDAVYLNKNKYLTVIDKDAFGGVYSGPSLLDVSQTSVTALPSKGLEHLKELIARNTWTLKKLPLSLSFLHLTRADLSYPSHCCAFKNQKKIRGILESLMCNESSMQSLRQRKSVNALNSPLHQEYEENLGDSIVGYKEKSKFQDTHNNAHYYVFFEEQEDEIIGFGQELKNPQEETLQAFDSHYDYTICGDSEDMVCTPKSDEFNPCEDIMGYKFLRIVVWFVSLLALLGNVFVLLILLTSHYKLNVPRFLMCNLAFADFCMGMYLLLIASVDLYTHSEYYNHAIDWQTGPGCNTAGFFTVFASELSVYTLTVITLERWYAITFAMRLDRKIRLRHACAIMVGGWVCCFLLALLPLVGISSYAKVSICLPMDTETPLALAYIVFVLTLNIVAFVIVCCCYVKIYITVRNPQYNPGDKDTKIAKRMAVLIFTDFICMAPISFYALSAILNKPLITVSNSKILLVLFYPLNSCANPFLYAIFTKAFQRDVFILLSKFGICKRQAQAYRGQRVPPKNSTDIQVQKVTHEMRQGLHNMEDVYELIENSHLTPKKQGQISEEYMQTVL
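Inhibition of cAMP made by TSHR-expressing cells under TSH stimulation (4nM final, EC80; 2 h, 37 deg C) is quantified with a one-step lysis HTRF kit, anti-cAMP cryptate versus cAMP-d2.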
Of the large screens only hits and unclear results are named; the others gave an inactive call; ! = a repeat was not active.

Cc1ccc(NC(=O)COC(=O)C2CC3C=CC2C3)cc1S(=O)(=O)N1CCCCC1 (stereo not given)	D3 ag 47.0
CN(C)c1ccc(-c2nc(-c3ccccn3)no2)cc1[N+](=O)[O-]	none (no result: DRD3 antagonist, B2AR arrestin, TSHR antag)
Cc1cccc(/C=N/NC(=O)c2cccc([N+](=O)[O-])c2)n1	DRD3 antagonist -50
Cc1ccc(O)c(NC(=O)c2nc3nc(C)cc(C(F)F)n3n2)c1	none (no result: DRD3 antagonist, B2AR arrestin, TSHR antag)
CCN(CC)CCNC(=O)C1CCC(=O)N(c2ccc(OC)cc2)C1c1ccc(F)cc1 (stereo not given)	DRD3 antagonist -66.6
CCOc1ccc(C2NC(=O)c3c(COC)cc(C)nc3N2Cc2ccccc2)cc1OC (stereo not given)	none (no result: DRD3 antagonist, B2AR arrestin, TSHR antag)
COc1cccc(C(=O)OCCN2CCCCC2)c1	DRD3 antagonist inconclusive
CCCC1([C@H](O)C/C=C/[C@H]2[C@H](O)CC(=O)[C@@H]2CCCCCCC(=O)OC)CCC1	none (no result: DRD3 antagonist, B2AR arrestin, TSHR antag)
Cc1ccc(CN=Cc2[nH]c3ccc(Br)c(Cl)c3c2O)cc1	DRD3 antagonist -101
CC1(C)Oc2ccc3ccc(=O)oc3c2/C(=C/NNC(N)=O)C1=O	DRD3 antagonist -111
COc1ccc(NC(=O)CSc2oc(-c3cccs3)nc2S(=O)(=O)c2ccc(C)cc2)c(OC)c1	none (no result: DRD3 antagonist, B2AR arrestin, TSHR antag)
CN1CCN(C2=Cc3cc(Cl)ccc3Sc3cc(F)ccc32)CC1	none
COc1ccc(NCc2cc3cc4c(cc3n(CC(=O)Nc3ccccc3)c2=O)OCO4)cc1	none (no result: DRD3 antagonist, B2AR arrestin, TSHR antag)
Cc1cc(SCC(=O)c2cccs2)n2nc(C)c(-c3ccc(Cl)cc3)c2n1	none
CCCN(CCC)CCNC(=O)C1CC(=O)N(c2ccc(OC)cc2)C1c1ccc(OC)cc1 (stereo not given)	none
NC(=O)CCC(=O)N1CCCC(C(=O)c2ccc3c4c(cccc24)CC3)C1 (stereo not given)	none
CC(=O)Nc1ccccc1OCCCN1CCC(C(O)(c2ccccc2)c2ccccc2)CC1	DRD3 antagonist -69.9 (no result: B2AR arrestin, TSHR antag)
Cc1cccc(NS(=O)(=O)c2cccc(C(=O)NCC(c3ccco3)N3CCCCC3)c2)c1 (stereo not given)	DRD3 antagonist -63.7
N#Cc1c(-c2ccccc2)nc(-c2ccncc2)[nH]c1=O	none
CC(C)(C)c1ccc(C(=O)CSc2nc3ccccc3c(=O)[nH]2)cc1	D3 ag 34
CCCCCn1c(=S)[nH]c2cc(C(=O)N3CCN(C(=O)OCC)CC3)ccc2c1=O	DRD3 antagonist -90
COc1ccc(CNC[C@H]2O[C@@H](n3ccc(=O)[nH]c3=O)[C@H](O)[C@@H]2O)cc1OC	DRD3 antagonist -59 (no result: B2AR arrestin, TSHR antag)
CCOC(=O)CSc1nc2sc3c(c2c(=O)n1-c1ccccc1)CC(C(C)C)OC3 (stereo not given)	none (no result: DRD3 antagonist, B2AR arrestin, TSHR antag)
COc1ccc(NC(=O)c2cc3c([nH]c2=O)CC(c2ccccc2)CC3=O)cc1 (stereo not given)	none (no result: DRD3 antagonist, B2AR arrestin, TSHR antag)
CC1(C(=O)NC2CCN(Cc3ccccc3)CC2)CCN1Cc1ccc2ccccc2c1 (stereo not given)	DRD3 antagonist -97.1 (no result: B2AR arrestin, TSHR antag)
COc1cccc(NS(=O)(=O)c2ccc3c(c2)n(C)c(=O)n3C)c1	none (no result: DRD3 antagonist, B2AR arrestin, TSHR antag)
COc1ccccc1C(=O)COC(=O)COc1cccc2c1OC(C)(C)C2	DRD3 antagonist -65.6
Brc1ccccc1OCCCCCN1CCOCC1	DRD3 antagonist inconclusive
COCCn1c(CNC(=O)c2cc(OC)c(OC)c(OC)c2)nc2cccnc21	none (no result: DRD3 antagonist, B2AR arrestin, TSHR antag)
O=[N+]([O-])c1cccc(/C=N\N=C2c3ccccc3-c3ccccc32)c1O	DRD3 antagonist -74
O=C(NCc1ccc2c(c1)CCN2C(=O)c1ccc(F)cc1)c1cc2ccccc2[nH]1	none (no result: DRD3 antagonist, B2AR arrestin, TSHR antag)
O=C(NCc1ccccc1Cl)c1ccc2c(O)c(S(=O)(=O)c3ccccc3)c(=O)[nH]c2c1	none (no result: DRD3 antagonist, B2AR arrestin, TSHR antag)
CCOC(=O)c1cccc(NC(=O)C2CCN(S(=O)(=O)c3c(C)noc3/C=C/c3ccc(C)cc3)CC2)c1	none (no result: DRD3 antagonist, B2AR arrestin, TSHR antag)
COc1cc(CN2CCCC(C(=O)c3ccc(C(C)(C)C)cc3)C2)cc(OC)c1O (stereo not given)	DRD3 antagonist -59
COc1cc(OC)cc(C(=O)Nn2c(C)nc3ccccc3c2=O)c1	none
COc1cccc(CNS(=O)(=O)c2cc3c4c(c2)CCN4C(=O)CC3)c1	DRD3 antagonist -72
Cc1ccccc1Cc1c(C)nc2c(C(=O)NCc3ccc4c(c3)OCO4)cnn2c1C	DRD3 antagonist -81
Cc1ccc(NC(=O)Cc2ccc(Cl)cc2)cc1S(=O)(=O)N1CCCCCC1	none
CN(C(=O)c1cc2c(=O)n3ccccc3nc2n1C)c1ccccc1	none (no result: DRD3 antagonist, B2AR arrestin, TSHR antag)
CCN(CC)C(=O)C1CCCN(Cc2ccc3c(c2)OCO3)C1 (stereo not given)	none
COc1ccccc1Cn1c(C)c(C(=O)NCc2ccc(C#N)cc2)sc1=O	none (no result: B2AR arrestin, TSHR antag)
Nc1nnnn1/N=C/c1ccc(N2CCCCC2)c([N+](=O)[O-])c1	DRD3 antagonist -54
CCC1CCCCN1S(=O)(=O)c1ccc(C(=O)Nc2nnc(-c3cccs3)o2)cc1 (stereo not given)	DRD3 antagonist -75
CN(C)CCO/N=C(\c1ccc(Br)cc1)c1cccnc1	DRD3 antagonist inconclusive (no result: B2AR arrestin, TSHR antag)
O=C(NC(c1ccccc1)c1ccc2ccccc2n1)C1CCN(Cc2ccc(Oc3ccccc3)cc2)CC1 (stereo not given)	DRD3 antagonist inconclusive (no result: B2AR arrestin, TSHR antag)
COCCCN1C(=O)c2ccccc2CC1(C)C(=O)NC1CCCCC1 (stereo not given)	none (no result: DRD3 antagonist, B2AR arrestin, TSHR antag)
CN(C)C(=O)N1CCN(S(=O)(=O)c2ccc3ccccc3c2)CC1	D3 ag 30
COc1ccc(C(CNC(=O)c2ccc(C)c(S(=O)(=O)N3CCOCC3)c2)N2CCCC2)cc1 (stereo not given)	DRD3 antagonist -71 (no result: B2AR arrestin, TSHR antag)
O=C1Cc2ccccc2Sc2c(OCCN3CCCCC3)cccc21	DRD3 antagonist -64.5
Cc1ccc(C(=O)N2CCOCC2)cc1S(=O)(=O)N1CCOCC1	none
COc1ccc(OCCN2CCOCC2)cc1	none
O=C(O)CN1C2=NCCCN2c2ccccc21	none
O=C(Nc1ccc(CN2CCCCC2)cc1)Nc1ccccc1Cl	DRD3 antagonist -52
CN(C)CC(C(=O)c1ccccc1)c1ccccc1 (stereo not given)	DRD3 antagonist -51.3
O=C(c1ccc2c(c1)N(Cc1ccccc1)C(=O)c1ccccc1S2=O)N1CCC(Cc2ccccc2)CC1 (stereo not given)	none (no result: DRD3 antagonist, B2AR arrestin, TSHR antag)
Cc1cn2c(=O)cc(COC(=O)c3cccc(NC(=O)COc4ccccc4Cl)c3)nc2s1	none (no result: DRD3 antagonist, B2AR arrestin, TSHR antag)
CCOC(=O)c1c(NC(=O)CCCOc2ccc(Cl)cc2)sc2c1CCC2	none (no result: DRD3 antagonist, B2AR arrestin, TSHR antag)
CCCCCCSc1cccc(-c2nc3cc(C)ccn3c2NCc2ccccc2)c1	D3 ag 33.4!
CCN1CCN(c2c(S(=O)(=O)c3ccc(C)c(C)c3)cnc3cc(OC)c(OC)cc23)CC1	none (no result: DRD3 antagonist, B2AR arrestin, TSHR antag)
O=[N+]([O-])c1ccc(NC(=S)NCCc2ccc(Cl)cc2)cc1	TSHR antag -74.8
CN(C)C1(CN=Cc2cc(Cl)cc([N+](=O)[O-])c2O)CCCCC1	DRD3 antagonist -68
CCNc1ccc(Br)cc(C(=O)/C=C/c2c(Cl)cccc2Cl)c1=O	DRD3 antagonist -66.1
Cc1oc(-c2ccc(Cl)cc2)nc1CN1CCC(C(=O)N2CCc3ccccc3C2)CC1	DRD3 antagonist -70
Cn1cc(CN2CCC(C(=O)NC(c3ccc(F)cc3)c3ccc4ccccc4n3)CC2)c2ccccc21 (stereo not given)	DRD3 antagonist -58 (no result: B2AR arrestin, TSHR antag)
CCCCS/C(=C(/C#N)C(N)=O)c1cc2c([nH]1)CCCC2	DRD3 antagonist -74
